Measured values published in PubChem BioAssay (Tox21).
“And” between values parts separate entries of the source, which are not always exact repeats. Identical values can stand only once. Inconclusive results are not listed. Where a call stands in place of a potency, no number is given. The source made the active and inactive calls. Unless noted, the call rests on the fitted dose curve; in most records, active means well fitted curve in the direction sought with a large enough effect in the repeat runs; inconclusive means weak or mixed curves; inactive means no such curve, though single readings can be large; an effect the other way counts as inactive or inconclusive.

Columns and labels:
[1] = qHTS assay to identify small molecule agonists of the vitamin D receptor (VDR) signaling pathway - cell viability counter screen (AID 743224); further: series mostly up to about 63 µM; nearly all actives have a fitted effect of over 50% in size
Procedure, shortened: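 CellTiter-Glo viability readout on VDR-bla cells, measured after 16 h of compound treatment at 37C in the same wells.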

[2] = qHTS assay to identify small molecule antagonists of the vitamin D receptor (VDR) signaling pathway - cell viability counter screen (AID 743225); further: nearly all actives have a fitted effect of over 50% in size
Procedure, shortened: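 In this counter screen, VDR-bla HEK 293T cells receive test compound plus 3 nM final calcitriol for 16 h at 37C. Room-temperature steps of 2 h with the beta-lactamase substrate, then 30 min with CellTiter-Glo, precede the luminescence read.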

[3] = qHTS assay to identify small molecule agonists of the NFkB signaling pathway - cell viability counter screen (AID 1159515; calls by dose curve; further: series mostly up to about 61 µM; nearly all actives have a fitted effect of over 55% in size)
Procedure, shortened: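 Tox21 library compounds were tested for cytotoxicity against NFkB-bla ME-180 cells during a 5 hr exposure at 37 C. CellTiter-Glo luminescence served as the viability read-out.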

[4] = qHTS assay to identify small molecule agonists of the endoplasmic reticulum stress response signaling pathway - cell viability counter screen (AID 1159517; calls by dose curve; further: series mostly up to about 61 µM; nearly all actives have a fitted effect of over 50% in size)
Procedure, shortened: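 After overnight attachment, ESRE-bla HeLa cells were treated with Tox21 library compounds for 5 hr. CellTiter-Glo luminescence, read 30 min post-addition at room temperature, reported viability.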

[5] = qHTS assay to identify small molecule antagonists of the retinoid-related orphan receptor gamma (ROR-gamma) signaling pathway - cell viability counter screen (AID 1159520); further: nearly all actives have a fitted effect of over 50% in size
Procedure, shortened: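 Cytotoxicity was read from cellular ATP (CellTiter-Glo luminescence) after 16 hr at 37 C with 1 uM doxycycline induction. The inducer was added 2 hr after compound transfer to Tet-on ROR gamma CHO cells.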

[6] = qHTS assay to identify small molecule agonists of the AP-1 signaling pathway - cell viability counter screen (AID 1159525; calls by dose curve; further: nearly all actives have a fitted effect of over 55% in size)
Procedure, shortened: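 Intracellular ATP by Cell Titer Glo luminescence (30 min, RT) in the same ME-180 AP-1-bla wells after the 5 h compound exposure at 37 °C. Normalised to tetra n-octyl ammonium bromide and DMSO controls.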

[7] = qHTS assay to identify small molecule agonists of the AP-1 signaling pathway (AID 1159526; calls by dose curve)
[8] = qHTS assay to identify small molecule agonists of the RXR signaling pathway - cell viability counter screen (AID 1159529)
Procedure, shortened: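 Viability read-out for the RXR-alpha agonist qHTS: luminescent CellTiter-Glo signal after 30 min at RT. HEK 293T bla reporter cells, 2% charcoal-stripped FBS, 16 hr compound incubation; tetraoctyl ammonium bromide as cytotoxic control.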

[9] = qHTS assay to identify small molecule antagonists of the retinoid acid receptor (RAR) signaling pathway - cell viability counter screen (AID 1159551); further: nearly all actives have a fitted effect of over 35% in size
Procedure, shortened: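 In this counter screen, the RARE-luciferase line C3RL4 was exposed for 6 h at 37 C and 5% CO2 to compounds with retinol at 1 uM final. Cellular ATP, read by luminescence, served as the viability measure.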

[10] = qHTS assay to identify small molecule agonists of the retinoic acid receptor (RAR) signaling pathway (AID 1159553)
Procedure, shortened: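 In this cell-based screen, 1,000 C3RL4 cells per well were cultured overnight, dosed with test chemicals in DMSO for 6 hr, and assessed for RARE luciferase luminescence.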

[11] = qHTS assay to identify small molecule antagonists of the estrogen related receptor (ERR) signaling pathway - cell viability counter screen (AID 1224818); further: series mostly up to about 46 µM
Procedure, shortened: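 Viability of ERR cells, CellTiter-Fluor fluorescence; 17.5 h compound exposure at 37 C, DMSO vehicle; 30 min reagent incubation at 37 C/5% CO2.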

[12] = qHTS assay to identify small molecule antagonists of the estrogen related receptor signaling pathway with the pleiotropic PPARgamma coactivator (PGC) cell viability counter screen (AID 1224822; further: series mostly up to about 46 µM)
Procedure, shortened: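 17.5 h compound treatment of PGC/ERR cells at 37 C; readout CellTiter-Fluor fluorescence; run alongside the PGC/ERR antagonist screen to flag cytotoxic compounds.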

[13] = qHTS assay to identify small molecule antagonists of the estrogen related receptor (ERR) signaling pathway from Tox21 library - cell viability counter screen (AID 1224834); further: nearly all actives have a fitted effect of over 30% in size
Procedure, shortened: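 Counter screen run in ERR cells (2,000 cells/well): cells pre-incubated 6 h, then treated with compounds for 17.5 h at 37 C. Fluorescence was read 30 min after CellTiter-Fluor addition.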

[14] = biological target: Luciferin 4-monooxygenase (Photinus pyralis) (UniProt P08659); assay: qHTS assay to identify small molecule inhibitors of firefly luciferase (AID 1224835); further: nearly all actives have a fitted effect of over 25% in size; further: potency means the concentration at half of the fitted maximal effect
Procedure, shortened: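 Inhibition of purified Photinus luciferase is measured by luminescence. Substrate levels (D-luciferin, ATP) sit at their KM values. Each compound is tested in a concentration series.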

[15] = qHTS assay to identify small molecule agonists of the constitutive androstane receptor (CAR) signaling pathway - cell viability counter screen (AID 1224836); further: series mostly up to about 92 µM; nearly all actives have a fitted effect of over 45% in size
Procedure, shortened: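 Multiplexed viability check: HepG2-CYP2B6-hCAR cells, 15-point compound dosing, 0.75 uM PK11195 final, 23 h at 37 C, CellTiter-Fluor fluorescence.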

[16] = qHTS assay to identify small molecule agonists of the endoplasmic reticulum stress response signaling pathway (AID 1159516; active means well fitted activation curve with a large enough effect in the signal ratio in the repeat runs, not every such curve was filed as active; the % refers to the signal ratio)
Procedure, shortened: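 Fluorescence at 460 and 530 nm (405 nm excitation) reports beta-lactamase from an ER stress response element in HeLa cells treated 5 hr at 37 C.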

[17] = biological target: Nuclear receptor ROR-gamma (Homo sapiens) (UniProt P51449); assay: qHTS assay to identify small molecule antagonists of the retinoid-related orphan receptor gamma (ROR-gamma) signaling pathway (AID 1159521)
Procedure, shortened: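 Screening format: cell-based luciferase reporter in CHO cells with doxycycline-inducible RORγ. Compound pre-exposure lasts 2 h, doxycycline is 1 uM final, induction runs 16 h at 37 C, and ONE-Glo luminescence is read.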

[18] = biological target: Retinoic acid receptor RXR-alpha (Homo sapiens) (UniProt P19793); assay: qHTS assay to identify small molecule agonists of the RXR signaling pathway (AID 1159527; calls by dose curve; further: nearly all actives have a fitted effect of over 35% in size)
Procedure, shortened: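 Fluorescence ratio readout (460 vs 530 nm) from GeneBLAzer RXR-alpha HEK 293T cells after 16 hr compound treatment; cells seeded 5 hr beforehand in low-serum, charcoal-stripped medium.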

[19] = qHTS assay to identify small molecule antagonists of the retinoic acid receptor (RAR) signaling pathway (AID 1159552; further: nearly all actives have a fitted effect of over 50% in size)
Procedure, shortened: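 Using a RARE-driven luciferase construct in C3RL4 cells, retinol at 1 uM final provided the agonist stimulus while compounds were co-applied. After 6 hours at 37 C, luminescence was recorded to flag inhibitors of retinol signaling.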

Sequence of Luciferin 4-monooxygenase (Photinus pyralis) (P08659 whole entry, looked up): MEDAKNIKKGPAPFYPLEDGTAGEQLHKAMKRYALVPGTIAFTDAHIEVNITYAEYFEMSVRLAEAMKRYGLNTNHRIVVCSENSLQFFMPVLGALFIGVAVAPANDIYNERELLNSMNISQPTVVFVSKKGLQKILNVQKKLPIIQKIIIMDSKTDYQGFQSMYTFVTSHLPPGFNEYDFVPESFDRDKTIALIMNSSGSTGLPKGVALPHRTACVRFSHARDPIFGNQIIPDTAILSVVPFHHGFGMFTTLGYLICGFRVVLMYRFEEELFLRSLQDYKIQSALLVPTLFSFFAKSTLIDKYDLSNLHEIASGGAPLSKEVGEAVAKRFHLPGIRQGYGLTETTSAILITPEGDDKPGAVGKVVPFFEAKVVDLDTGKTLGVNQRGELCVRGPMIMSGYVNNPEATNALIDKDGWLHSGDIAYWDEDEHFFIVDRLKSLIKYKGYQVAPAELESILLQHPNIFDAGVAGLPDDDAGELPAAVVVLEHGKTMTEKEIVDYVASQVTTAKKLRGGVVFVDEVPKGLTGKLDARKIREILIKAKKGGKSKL
Sequence of Retinoic acid receptor RXR-alpha (Homo sapiens) (P19793 whole entry, looked up): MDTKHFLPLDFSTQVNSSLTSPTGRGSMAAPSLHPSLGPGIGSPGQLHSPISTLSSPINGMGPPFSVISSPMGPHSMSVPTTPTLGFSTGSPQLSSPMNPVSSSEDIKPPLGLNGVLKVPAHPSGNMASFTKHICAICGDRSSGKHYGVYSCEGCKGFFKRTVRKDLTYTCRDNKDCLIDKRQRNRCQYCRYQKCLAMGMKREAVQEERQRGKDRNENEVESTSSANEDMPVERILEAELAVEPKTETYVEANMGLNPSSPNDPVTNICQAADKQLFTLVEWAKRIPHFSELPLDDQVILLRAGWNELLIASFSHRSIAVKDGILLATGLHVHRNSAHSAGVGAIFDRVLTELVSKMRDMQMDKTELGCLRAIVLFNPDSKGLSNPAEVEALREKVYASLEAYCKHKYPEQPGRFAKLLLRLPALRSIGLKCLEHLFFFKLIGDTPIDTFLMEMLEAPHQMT

| Compound | Potency [1] | outcome [2] | outcome [3] | outcome [4] | Potency [5] | Potency [6] | outcome [7] | Potency [8] | outcome [9] | Potency [10] | outcome [11] | outcome [12] | Potency [13] | Potency [14] | Potency [15] | outcome [16] | Potency [17] | Potency [18] | Potency [19] |
| --- | --- | --- | --- | --- | --- | --- | --- | --- | --- | --- | --- | --- | --- | --- | --- | --- | --- | --- | --- |
| Cc1cnc(C(=O)NCCc2ccc(S(=O)(=O)NC(=O)NC3CCCCC3)cc2)cn1 | inactive | inactive | inactive | inactive | inactive | inactive | inactive | inactive | inactive | inactive | inactive | inactive | inactive | inactive | inactive | – | – | – | – |
| CC(C)CC(=O)CC(C)C | inactive | inactive | inactive | inactive | – | inactive | inactive | inactive | inactive | – | – | – | inactive | inactive | inactive | inactive | inactive | – | – |
| CCCCCC(N)=O | inactive | – | inactive | inactive | inactive | inactive | inactive | inactive | inactive | – | – | – | inactive | inactive | inactive | inactive | inactive | inactive | – |
| c1ccc(OCCOc2ccccc2)cc1 | inactive | – | inactive | inactive | – | inactive | inactive | inactive | inactive | – | – | – | inactive | 28.2 µM (active) and 35.6 µM (active) | inactive | inactive | inactive | inactive | – |
| O=[N+]([O-])c1ccc(/C=C/c2ccc([N+](=O)[O-])cc2S(=O)(=O)O)c(S(=O)(=O)O)c1 | inactive | inactive | inactive | inactive | inactive | inactive | inactive | inactive | inactive | – | – | – | inactive | inactive | inactive | inactive | inactive | – | – |
| CCC(O)OC(O)CC (centres undefined) | inactive | inactive | inactive | inactive | – | inactive | inactive | inactive | inactive | inactive | – | – | inactive | inactive | inactive | inactive | – | inactive | inactive |
